The supplement of paper PMC6555819

Legend:
Experiment in all cases: PBM binding z-score (relative to random genomic background probes); higher = stronger binding; sequences stand for … in GC…GCGATTGACAGCGTAGAATGAAGG
[1] = tested on: FXR:RXRa (NR concentration 270 nM, RXRa partner concentration 90 nM)
Procedure, shortened: (§1)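 Binding buffer was PBS pH 7.4 with 2% milk, 0.02% Triton X-100, 1 mM DTT, 0.2 mg/mL BSA and 0.4 mg/ml salmon testes DNA. In it, ligand-free nuclear receptor dimers were incubated 1 h on custom Agilent 4×180K protein-binding microarrays carrying double-stranded probes. Antibodies against each partner (one per run) detected binding, and z-scores were calculated against random background probes after regression normalization of scanned fluorescence.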

[2] = tested on: LXRa:RXRa (NR concentration 270 nM, RXRa partner concentration 90 nM)
Procedure, shortened: as §1

[3] = tested on: LXRa homodimer (NR concentration 270 nM)
Procedure, shortened: as §1

[4] = tested on: LXRb:RXRa (NR concentration 270 nM, RXRa partner concentration 90 nM)
Procedure, shortened: as §1

[5] = tested on: LXRb homodimer (NR concentration 270 nM)
Procedure, shortened: as §1

[6] = tested on: PPARa:RXRa (NR concentration 270 nM, RXRa partner concentration 90 nM)
Procedure, shortened: as §1

[7] = tested on: PPARg:RXRa (NR concentration 180 nM, RXRa partner concentration 90 nM)
Procedure, shortened: as §1

[8] = tested on: PPARg:RXRa 270nM:90nM, anti-RXR (NR concentration 270 nM, RXRa partner concentration 90 nM)
Procedure, shortened: as §1

[9] = tested on: PPARg:RXRa 30nM:10nM, anti-RXR (NR concentration 30 nM, RXRa partner concentration 10 nM)
Procedure, shortened: as §1

[10] = tested on: PPARg:RXRa 90nM:30nM, anti-RXR (NR concentration 90 nM, RXRa partner concentration 30 nM)
Procedure, shortened: as §1

[11] = tested on: PPARg:RXRa DBDmut IVT, anti-RXR (DBD mutation: RXRa K156A/R161A, NR concentration 270 nM, RXRa partner concentration 90 nM)
Procedure, shortened: as §1

[12] = tested on: PPARg:RXRa IVT, anti-PPARg (NR concentration 270 nM, RXRa partner concentration 90 nM)
Procedure, shortened: as §1

[13] = tested on: PPARg DBDmut:RXRa IVT, anti-PPARg (DBD mutation: PPARg1 K132A/R137A, NR concentration 270 nM, RXRa partner concentration 90 nM)
Procedure, shortened: as §1

[14] = tested on: PPARg DBDmut IVT, anti-PPARg (DBD mutation: PPARg1 K132A/R137A, NR concentration 270 nM)
Procedure, shortened: as §1

[15] = tested on: PPARg homodimer (NR concentration 180 nM)
Procedure, shortened: as §1

[16] = tested on: PXR:RXRa (NR concentration 270 nM, RXRa partner concentration 90 nM)
Procedure, shortened: as §1

[17] = tested on: PXR homodimer (NR concentration 270 nM)
Procedure, shortened: as §1

[18] = tested on: RARa:RXR (NR concentration 270 nM, RXRa partner concentration 90 nM)
Procedure, shortened: as §1

[19] = tested on: RARa homodimer (NR concentration 270 nM)
Procedure, shortened: as §1

[20] = tested on: RARb:RXRa (NR concentration 270 nM, RXRa partner concentration 90 nM)
Procedure, shortened: as §1

Sequence	PBM binding z-score [1]	PBM binding z-score [2]	PBM binding z-score [3]	PBM binding z-score [4]	PBM binding z-score [5]	PBM binding z-score [6]	PBM binding z-score [7]	PBM binding z-score [8]	PBM binding z-score [9]	PBM binding z-score [10]	PBM binding z-score [11]	PBM binding z-score [12]	PBM binding z-score [13]	PBM binding z-score [14]	PBM binding z-score [15]	PBM binding z-score [16]	PBM binding z-score [17]	PBM binding z-score [18]	PBM binding z-score [19]	PBM binding z-score [20]
CGTCCAAGGTCAAGGTCAGTGGAAGAGACTCGAA	7.57	5.46	1.22	4.68	0.505	5.89	6.29	6.3	2.6	5.24	3.54	4.55	0.113	-0.109	3.84	4.68	1.08	4.79	0.944	5.61
CAAACTAGGTCAGAGGTCAAAGTCGAGCCAACCA	7.41	6.65	5.53	6.17	2.6	7.53	13.4	11.1	11.7	12.8	8.29	8.85	2.06	4.69	5.7	6.37	2.49	8.36	2.29	5.18
CCTACTGGGCCACGAAAGGTCTTTGATTCAGTGA	0.186	-0.153	-0.487	-0.225	-1.08	1.31	1.84	1.99	-0.0558	0.769	4.89	5.29	0.279	-0.311	0.598	0.109	-0.43	0.284	-0.304	0.791
CGTCCAAGGTCAGAGAGGTCTGTGAATGCCGAGT	4.66	3.14	0.0313	2.1	-0.51	3.92	2.27	2.64	0.0649	1.45	2.15	2.25	-0.507	-0.56	2.09	2.96	1.23	3.24	0.529	4.49
ATATGTAGGTTATCGGGTCGTTCAGTTTGCGCAT	1.16	1.68	0.76	1.73	0.781	3.79	5	4.95	2.24	4.25	7.3	6.87	1.68	1.58	1.6	1.91	2.09	1.62	1.26	1.42
CAAACTAGGTCACGCAAGGTCAAAGTCGAATGAC	7.41	7.71	7.2	7.01	1.72	6.75	10.2	7.79	6.97	8.64	8.48	9.3	4.39	5.78	5.5	7.23	3.2	6.68	4.04	5.5
ACTAGCAGGCCAAGTTTTGGTCACTCAAACAAAG	-0.294	-0.403	-0.274	-0.34	-0.558	-0.0813	-0.156	-0.261	-0.692	-0.457	0.635	0.635	-0.425	-0.348	-0.321	-0.259	-0.809	0.113	-0.612	0.742
